High-throughput results from PubChem BioAssay.
mHTT-CaM PPI inh: mutant huntingtin-calmodulin interaction inhibitors – biochemical, AlphaScreen, primary screen | AlphaScreen His-mHTT/GST-CaM binding, luminescence | inhibition, % at 15 µM | 190,000 compounds, 3.6% hits;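 also: 0% = both proteins with DMSO and 100% = one protein alone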
Pf apPOL block: Pf-apPOL inhibitors, biochemical, fluorescence; 210,000 compounds, 0.25% hits; Recombinant Pf-apPOL, molecular beacon fluorescence, 1.5 h; inhibition, % at 10 µM; AID 1794808, 2022
* = called active by the depositor; . = no result shown. In the library only some 3.5% were active in any assay of this set; here they are far more common. Rule as the data show it: active = inhibition above about 50%; inactive = the rest.

SMILES	mHTT-CaM PPI inh	Pf apPOL block
COc1cc(C=C2SC(=S)N(C(C(=O)O)C(C)C)C2=O)cc(OC)c1O (centres undefined)	61.2*	-22.8
Cc1ccc(NC(=O)C2CC(=O)N(CCc3c[nH]c4ccc(C)cc34)C2)c(C)c1 (centres undefined)	25.3	3.2
COc1ccc(NC(=O)C(=O)NCCN2CCN(C(=O)c3ccc(OC)cc3)CC2)cc1	4.3	-4.7
COc1cccc(CNC(=O)c2c[nH]n3c(=O)c(Cc4ccccc4F)c(C)nc23)c1	72.0*	-15.0
Cc1cc(NC(=O)c2ccccc2)cc(NC(=O)c2ccccc2)c1C	-2.3	51.8*
CCN(CC)C(=O)CN1C(=O)C(=O)c2cc(Br)ccc21	97.3*	.
Cc1ccc(NC(=O)C2c3ccccc3C(=O)N(C)C2c2c[nH]c3ccccc23)c(Cl)c1 (centres undefined)	87.0*	-5.8
Cc1nc(-c2cccs2)sc1-c1ccnc(SCC(=O)Nc2ccc(C(C)C)cc2)n1	.	3.8
O=C(Cc1ccccc1F)N1CCc2[nH]cnc2C1c1ccccc1 (centres undefined)	7.3	-4.9
CCCn1c(C2CCN(C(=O)c3ccc(F)c(F)c3)C2)nc2cccnc21 (centres undefined)	-2.0	-0.1
Cc1ccc(C2=NC3(CCN(CC(=O)Nc4ccccc4C)CC3)NC2=O)cc1	-2.9	1.2
Oc1ccc(-c2[nH]ncc2Oc2ccc(-c3ccccc3)cc2)c(O)c1	50.9*	0.4
CCOc1ccc(-c2c(C#N)c(N)nc(SCC(=O)c3ccc(C)cc3)c2C#N)cc1	-5.0	6.1
Cc1nc(OCC(=O)Nc2ccc(C)c(F)c2)c2ccccc2n1	-1.8	1.2
Cc1cc(O)c(N=Cc2cc3c(cc2[N+](=O)[O-])OCO3)cc1C	70.0*	2.0
CCC(C)NC(=O)c1ccc2c(c1)nnn2C (centres undefined)	2.6	6.3
COc1ccc(Cl)cc1CN1CCN(c2ccc(N3C(=O)CCCC3=O)cc2[N+](=O)[O-])CC1	73.0*	-24.4
O=C1C=CC(=NS(=O)(=O)c2ccc(F)cc2)c2ccccc21	100.0*	-4.0
O=C(Nc1cccc2c1CCCC2)c1ccccc1O	-5.6	-1.5
O=C(Nc1ccccc1Cl)N1CC2CCCN2c2ccccc21 (centres undefined)	81.4*	-2.2
Cc1ccc(NC(=O)N2CCOc3ccccc32)cc1F	-8.0	-6.6
COc1ccc(-c2nc(COc3cccc(Cl)c3)no2)cc1	-52.1	1.3
CCOc1c(Br)cc(/C=C2\C(=O)NN(c3ccc(F)c(Cl)c3)C2=O)cc1OC	81.0*	1.1
CCCCNC(=O)CN1C(=O)/C(=C/c2ccccc2C)Sc2ccccc21	-4.0	-4.9
CCOc1c(C)cc(-c2ncccc2O)cc1C	-0.8	-0.2
SMILES	mHTT-CaM PPI inh	Pf apPOL block
CC1(C)C(C=C(Cl)Cl)C1C(=O)Nc1sc2c(c1C(N)=O)CCCC2 (centres undefined)	100.0*	0.6
COc1ccc(CNc2ccc(C)c(C)c2)c(OC)c1	58.1*	-4.6
COc1ccc(Br)cc1S(=O)(=O)n1ccnc1-c1ccccc1	3.0	-2.7
CCN(CC)C(=O)Oc1ccc2c(c1)OC(=Cc1cccc(OC)c1)C2=O	3.4	-4.5
COc1cc(Nc2nc(-c3cc(C)ccc3C)cs2)c(OC)cc1Cl	73.7*	-0.6
Cc1cccc(C(=O)Nc2ccccc2C(F)(F)F)c1	-11.0	5.2
COc1cc(Cl)c(S(=O)(=O)n2cnc3cc(C)c(C)cc32)cc1Cl	35.0	-44.9
CC(CNC(=O)c1ccc(F)cc1)NC(=O)c1ccc(F)cc1 (centres undefined)	-4.1	-3.2
CC(CCc1ccccc1)NC(=O)CC(C(=O)N1CCc2ccccc21)n1ccnc1 (centres undefined)	20.0	-7.4
CC(C)NC(=O)c1cc2cn(C3CCCC3)cc2s1	16.6	-4.1
Cc1cccc(N2C(=O)CC(N(O)c3ccccc3)C2=O)c1C (centres undefined)	2.2	-1.6
O=c1[nH]c2ccc(S(=O)(=O)NCc3ccc4c(c3)OCO4)cc2[nH]c1=O	-2.0	-4.0
CCOc1ncccc1C(=O)Nc1cccc(-c2ccc3nnc(C)n3n2)c1	-5.6	-4.1
O=C(c1ccccc1)C1CN(Cc2ccccc2)CCC1(O)c1ccccc1 (centres undefined)	70.4*	-0.8
COc1ccc(C=C2Oc3cc(OCC(=O)c4ccc(OC)cc4)ccc3C2=O)cc1	-1.1	-3.4
Nc1ccc(S(N)(=O)=O)cc1	-3.6	.
Cn1c2c(c(=O)n(C)c1=O)C(c1ccc(Cl)cc1)C1=C(N2)c2ccccc2C1=O (centres undefined)	0.0	-8.4
O=C(c1ccc(Br)o1)N1CCN(c2nc(CN3CCCCC3)cs2)CC1	30.4	-5.2
COc1ccc(N2C(N)=C(C#N)C(c3ccc(Br)cc3)C3=C2CCCC3=O)cc1 (centres undefined)	25.0	-5.0
COCCN1C(=O)Cc2ccccc2C1C(=O)N1CCC(Cc2ccccc2)CC1 (centres undefined)	22.8	-3.5
Cc1nc2cc(N3CC(C(=O)NCc4ccc(OC(C)C)cc4)CC3=O)ccc2o1 (centres undefined)	100.3*	-1.0
CCOc1ccccc1NC(=O)N1CCC2(CC1)Nc1cc(F)ccc1-n1cccc12	52.2*	3.6
O=C(Nc1ccccc1O)/C(=C1\Nc2ccc([N+](=O)[O-])cc2N1)[N+](=O)[O-]	20.0	5.2
COc1ccc(C2=NC3(CCCCC3)NC(c3ccccc3O)C2)cc1 (centres undefined)	59.0*	-4.3
Cc1cc(C2CCCN2C(=O)c2cnn3c(C(F)(F)F)cc(-c4ccccc4)nc23)no1 (centres undefined)	10.0	0.4
SMILES	mHTT-CaM PPI inh	Pf apPOL block
O=C(Nc1nc(-c2ccccc2)cs1)c1ccccc1	-10.0	-4.6
OC[C@@H]1[C@@H](c2ccc(Cl)cc2)C(c2cccc(Cl)c2)=NN1c1ccccc1	74.1*	-5.1
O=S(=O)(NC(c1ccccc1)c1ccccc1)c1ccc(F)cc1	-6.5	-1.2
COc1cc(C(=O)Oc2ccc3c(c2)OC(=Cc2cccc(F)c2)C3=O)cc(OC)c1OC	-4.4	0.0
COCC(=O)Nc1cc(OC)c(NC(=O)c2ccccc2)cc1OC	6.3	-0.7
O=C(Cc1ccccc1F)N1CCCn2nc(-c3ccc(Cl)cc3)cc2C1	29.5	-15.6
CC(C)c1ccc(NC(=O)C2CC2c2ccccc2)cc1 (centres undefined)	-4.8	1.5
Cn1cccc1C(CNS(=O)(=O)c1ccc2c(c1)OCCO2)N1CCOCC1 (centres undefined)	-13.1	-9.5
O=C(Nc1ccc(F)cc1F)N1CCC2(CC1)Nc1cc(F)ccc1-n1cccc12	49.6	1.3
COc1ccc(NC2=CC(=NS(=O)(=O)c3ccc(C)cc3)c3ccccc3C2=O)cc1	46.0	-4.7
CCCCNC(=O)C1CCCN(c2ccc(N3CCOCC3)nn2)C1 (centres undefined)	-0.2	-4.0
COC(=O)c1cnc2nc(C)ccc2c1Nc1ccc(Br)cc1C	93.9*	-14.7
CN(Cc1ccccc1)S(=O)(=O)c1ccc2[nH]c3c(c2c1)CCCC3	70.6*	-3.8
COc1ccccc1[C@H]1C(c2cccc(Cl)c2)=NN(c2ccccc2)[C@@H]1CO	65.7*	-9.2
CCN(CC)C(=O)c1cc2c(n1C)CCN(Cc1ccc(F)cc1)C2	33.6	-2.7
Nc1nnc(-c2ccccc2-c2nnc(N)s2)s1	1.1	-0.4
